Source: PubChem BioAssay (several laboratories)
Hits are enriched below; roughly 3.1% of the tested compounds scored in any of these assays.
HSF-1 act = HSF-1 activators, primary screen, NIH3T3-HGL cells, MG132 stress, luminescence, single point; NIH3T3-HGL HSF-1 luciferase reporter, 8 h; 100% = twice DMSO control signal; activation, % at 9 µM; actives 1.7% (n = 300,000); AID 504408, 2011;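 active = mean replicate activation of at least 50% with a set share of replicates each reaching 50%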;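 also: 0% = median of the neutral control wells and 100% = twice that signal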
HSP90 refold inh = HSP90 inhibitors, primary screen, cell lysate, luminescence. Heat shock protein HSP 90 (rabbit reticulocyte lysate; luciferase refolding). Rabbit reticulocyte lysate, luciferase refolding luminescence, 3 h. inhibition, % at 5.6 µM. actives 0.91% (n = 290,000);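 active = inhibition above the screen-wide mean plus 3 SD, computed separately per campaign, cut at about 16% in these data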;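 also: 0% = DMSO wells and 100% = 60 µM geldanamycin wells; inhibitors lower the luminescence because luciferase stays unfolded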
HSF1 inh = HSF1 inhibitors in luciferase reporter cells, primary screen, cell-based, NIH3T3, luminescence; AID 2098, 2009; actives 0.77% (n = 300,000); NIH3T3-HGL HSE-luciferase, MG132-induced, luminescence 8 h; active compounds read low; activity change, negative = inhibition, % at 7.5 µM (by protocol);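 active = more than half of replicate wells show activity change below -50%, luminescence cut by over half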;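 also: luciferase reports HSF-1 transcriptional activity via heat shock element; 0% = median of DMSO wells and -100% = zero luminescence signal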
ARNT-TACC3 inh = disruptors of ARNT/TACC3 protein interaction, primary screen, biochemical, AlphaScreen, single concentration | Transforming acidic coiled-coil-containing protein 3 (Homo sapiens), Q9Y6A5 | AlphaScreen His-ARNT PAS-B/GST-TACC3 binding, luminescence; TACC3 fragment carries E629A point mutation | actives 0.66% (n = 390,000) | AID 623870, 2012 | inhibition, % at 9.99 µM;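 active = mean inhibition of replicates at least 50% and at least half of replicates each reaching 50%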;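 also: 0% = complete ARNT plus TACC3 wells and 100% = ARNT alone without TACC3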
HIF activator = HIF pathway transcriptional activators, primary screen, cell-based, U2OS HRE-luciferase, luminescence; U2OS HRE-luciferase reporter; normalized: DMSO 0%, desferrioxamine 100%; activation, % at 7.5 µM (by protocol); actives 0.32% (n = 300,000);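 active = mean activation of at least 10% of the iron chelator positive control signal, with at least half of replicates also reaching 10%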
Numbers without * were called inactive; . = not tested or not shown.

SMILES	HSF-1 act	HSP90 refold inh	HSF1 inh	ARNT-TACC3 inh	HIF activator
Cc1noc(C)c1NC(=O)Nc1ccc2c(c1)C(=O)N([C@@H](C)CO)C[C@@H](C)[C@H](CN(C)C(=O)Nc1ccc3c(c1)OCO3)OCCCC[C@@H](C)O2	.	.	.	-2	.
COc1ccc(/C=C2\SC(=S)N(CCC(=O)Nc3ccc(O)cc3)C2=O)cc1	11	1	2	1	0
CCOc1ccc(C(=O)N/N=C/c2cccc3cccnc23)cc1	22	-4	7	65*	1
CCOC(=O)CSc1nc2ccc(C)cc2cc1C#N	68*	1	32	-1	2
O=C(CC1CCCCC1)NCc1ccccn1	-92	-1	-90*	-2	-1
Cc1ccc(S(=O)(=O)N[C@H]2C=C[C@H](CC(=O)NCCN3CCCCC3)O[C@@H]2CO)cc1	.	.	.	-1	.
O=C(CN1CCN(c2ccc(F)cc2)CC1)N1N=CCC1c1ccccc1 (stereo not drawn)	-3	3	3	-2	0
O=C(NCCCn1ccnc1)c1cc(-c2cccs2)on1	26	-1	7	12	38*
CS(=O)(=O)c1ccccc1-c1nnc(NC(=O)Cc2ccccc2)o1	5	-3	-5	62*	0
Cc1ccc(NC(=O)CCCCCN2C(=O)c3ccccc3C2=O)nc1	54*	-5	10	.	-1
O=C(C[C@H]1CC[C@@H](NC(=O)C2CC2)[C@H](CO)O1)NCCCN1CCOCC1	.	.	.	-1	.
COc1cnc(-c2ccccn2)nc1N(C)C	-15	0	-6	74*	78*
Cc1ccnc(NC(=O)COc2ccc(Cl)cc2)n1	6	0	6	-11	2
CO[C@@H]1CN(C)C(=O)c2ccc(NC(=O)c3ccccc3)cc2OC[C@H](C)NC[C@H]1C	.	.	.	-13	.
Cc1ccc(S(=O)(=O)Nc2ccc(Br)cc2C(NCC(=O)O)c2ccccc2)cc1 (stereo not drawn)	12	-4	7	3	0
CN1CCc2c(sc3c2c(=O)n(-c2ccc(Cl)cc2)c2nncn32)C1	-63	2	-55*	0	0
Cc1ccc(S(=O)(=O)Nc2ccc3c(c2)C(=O)N([C@H](C)CO)C[C@H](C)[C@@H](CN(C)C(=O)Nc2ccccc2)O3)cc1	.	.	.	-8	.
Cc1cc([N+](=O)[O-])ccc1NC(=O)c1cccc(NC(=O)C(C)C)c1	58*	-2	21	.	1
Cc1cccc(C)c1NC(=O)N1C(C(=O)O)CSC1C(=O)O (stereo not drawn)	-90	5	-88*	-3	0
O=C(NNC(=O)C12CC3CC(CC(C3)C1)C2)c1ccccn1	3	4	9	75*	0
CC=Cc1ccc2n(c1=O)C[C@H]1[C@H](CO)[C@@H](C(=O)NC3CCCC3)N(Cc3ccccc3)[C@@H]21 (mixture of isomers)	.	.	.	-24	.
COc1ccc(Cc2nnc(NC(=O)C(C)(C)C)s2)cc1	9	1	2	20	0
CCNC(=O)C[C@H]1CC[C@H]2[C@@H](COc3ccc(NS(C)(=O)=O)cc3C(=O)N2C)O1	.	.	.	30	.
Brc1ccc(-c2noc(-c3ccccn3)n2)o1	36	11	23	0	1
C[C@H](CO)N1C[C@H](C)[C@H](CN(C)Cc2ccccc2)OCCCC[C@H](C)Oc2ccc(NC(=O)NC3CCCCC3)cc2C1=O	.	.	.	4	.
SMILES	HSF-1 act	HSP90 refold inh	HSF1 inh	ARNT-TACC3 inh	HIF activator
N#CC1=C(N)C(C#N)(C#N)C(c2cccnc2)C2CC(c3ccccc3)CC=C12 (stereo not drawn)	-66	0	-55*	-2	5
COCCCNC(=S)Nc1ccc2nc(N3CCOCC3)cc(C)c2c1	-20	2	-12	1	2
COc1cccc(NC(=O)N2CCCC2C(=O)NCC(C)C)c1 (stereo not drawn)	-12	-1	-8	-14	0
O=c1c2ccccc2nc2c3ccccc3c(NCCN3CCOCC3)nn12	19	2	19	.	26*
C[C@H](CO)N1C[C@H](C)[C@@H](CN(C)Cc2ccc(Oc3ccccc3)cc2)Oc2ncc(-c3ccncc3)cc2C1=O	.	.	.	1	.
O=C(COc1ccc(Cl)cc1)N1CCCC1	-73	-2	-71*	0	0
O=C(c1ccco1)N(Cc1ccc([N+](=O)[O-])cc1)c1ccc(Br)cc1	57*	4	23	4	0
CCn1c(=O)n(CC)c2cc(N3CCCC3)c(NC(=O)c3ccc(OC)c(Br)c3)cc21	-78	-4	-71*	12	-1
CC(=O)c1ccc(Oc2ccc(C(C)=O)cc2)cc1	56*	-2	9	-27	3
CC(=O)NC[C@@H]1[C@H](c2ccc(-c3cccc(F)c3)cc2)[C@@H](CO)N1C(C)=O	.	.	.	-7	.
O=C(/C=C/c1ccc2c(c1)OCO2)c1ccc[nH]1	62*	7	26	13	2
Cc1ccc(NN2C(=O)C=C(c3ccc(Cl)cc3)C2=O)cc1	60*	-2	47	-2	0
CCOc1ccccc1NC(=O)CSc1ncnc2c1oc1ccccc12	-4	0	0	-10	69*
O=C1NC(=O)C2(CCc3ccccc32)N1 (stereo not drawn)	-82	-1	-77*	24	0
COc1ccccc1C(=O)Nc1ccc(N2CCN(S(C)(=O)=O)CC2)cc1	78*	0	43	-7	4
COc1cc2c(cc1OC)-c1cc(NC3CC3)nc(=O)n1CC2	34	0	4	53*	0
O=C(C[C@H]1CC[C@@H]2[C@H](COC[C@@H](O)CN2Cc2ccc(F)cc2)O1)N1CCc2ccccc2C1	.	.	.	-3	.
CCN(CC)CCOC(=O)c1ccc(NC(=O)CSc2nnc(-c3cccs3)n2CC)cc1	.	.	.	23	.
Cc1cc(Nc2ccc(C(=O)O)cc2)nc(N)n1	16	11	5	1	0
O=C(N/N=C/c1ccccc1O)c1cccc(C(F)(F)F)c1	-7	4	10	2	41*
Cc1c(Cl)cccc1Nc1nc(N)nc(CSc2nc3ccccc3s2)n1	12	-2	9	-5	-1
Cc1[nH]n(-c2ccccc2)c(=O)c1C(c1ccccc1C(=O)O)c1c(C)[nH]n(-c2ccccc2)c1=O	-12	3	-1	10	0
Cc1ccc(S(=O)(=O)Nc2ccc(-c3cn4ccc(C)cc4n3)cc2)cc1	0	3	2	1	0
O=C(O)CSC(=S)N1CCCC1	-1	1	-2	-5	0
O=C(Nc1ccc(-c2nc3ccccc3s2)cc1)C1=COCCO1	-63	14	-56*	-2	-3
